Bioassay records: PubChem, National Center for Advancing Translational Sciences (NCATS)
Only some compounds are listed: those with a hit (about 4.3% of all), similar ones and a draw of the others.
SW480 rerep: inducers of DNA re-replication in SW480 colon cancer cells. SW480 DNA re-replication, Hoechst DNA content imaging, 48 h. Potency, µM (top dose mostly 46.1 µM), hits mostly activators. hit rate 1.8% among 340,000; note: nearly all actives have a fitted effect of over 55% in size
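Compounds, transferred as 23 nL by pin tool, were incubated with cells for 48 hr; DNA content per nucleus was then quantified by Hoechst staining and fluorescence plate imaging.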
Giardia kill: kills Giardia lamblia; Giardia lamblia trophozoite viability; AID 540267; activity change, % at 7.66 µM, hits read low; hit rate 0.15% among 340,000; in the data active = activity change below about -80%; inconclusive = between about -30% and that limit;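 note: parasites exposed to compound for two days anaerobically before the ATP read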
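Viability, read as ATP luminescence: trophozoites at 100 cells/well, compound added, 48 hrs anaerobic at 37 deg C, then 15-30 min room-temperature development before reading.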
uPA generation: inhibitors of cell surface uPA generation; cell surface uPA generation assay, qHTS; Potency, µM (top dose mostly 38.3 µM), actives largely listed as inhibitors; hit rate 0.31% among 330,000; AID 540303; active = well fitted inhibition curve with a large enough effect; inconclusive = small, poorly fitted or top-dose-only effect; inactive = no such curve, though single readings can be large or run the other way; tested in mouse RAW 264.7 cells; note: nearly all actives have a fitted effect of over 55% in size
MCF10A rereplic: DNA re-replication induction in MCF 10a cells | MCF 10A DNA re-replication, Hoechst nuclear intensity, 48 h | Potency, µM (doses to about 46.1 µM), usual class: activators | hit rate 2.9% among 350,000 | AID 624296; note: nearly all actives have a fitted effect of over 50% in size
Each line names hits and unclear results; the compound was inactive in the other large screens. Unless noted, calls come from the whole dose curve; as a rule, active = well fitted activation curve with a large enough effect; inconclusive = small, poorly fitted or top-dose-only effect; inactive = no such curve, though single readings can be large or run the other way.

CC(=O)Nc1ccc(/C=C/C(=O)c2ccc3c(c2)OCCO3)cc1	SW480 rerep inconclusive, MCF10A rereplic inconclusive
CCN(CC)S(=O)(=O)c1cccc(NC(=O)c2cc(-c3cccs3)nn2-c2ccccc2)c1	SW480 rerep 8.2µM
O=C(Nc1nc2ccccc2s1)c1cccc(S(=O)(=O)N2CCc3ccccc32)c1	none
COc1ccccc1NC(=O)N1CCC(c2nc3cc(C)c(C)cc3[nH]2)CC1	SW480 rerep 5.8µM, MCF10A rereplic 3.66µM
O=Cc1sc(=O)n(Cc2cccc(C(=O)O)c2)c1Cl	MCF10A rereplic 29µM
Cc1nc(S(=O)(=O)N(C)c2ccccc2)c(C#N)c(C)c1Cl	SW480 rerep 9.2µM, MCF10A rereplic inconclusive
CCc1ccc(S(=O)(=O)ON2C(=O)c3ccccc3C2=O)cc1	SW480 rerep inconclusive, MCF10A rereplic 18.4µM
O=C(c1cccc(Oc2ccccc2)c1)N1CCN(c2ccccn2)CC1	MCF10A rereplic inconclusive
Cc1cccc(N(C)S(=O)(=O)c2ccc(-c3cc(C)no3)s2)c1	SW480 rerep 0.82µM, uPA generation inconclusive, MCF10A rereplic inconclusive
Cc1ccc(-c2n[nH]c(=S)n2-c2ccccc2)cc1	none
C/C(=N\NC(=O)c1ccccc1C)c1ccc(NC(=O)c2cccs2)cc1	SW480 rerep inconclusive
O=C(NNC(=S)Nc1ccccc1Cl)c1ccccc1Br	none
Cc1ccc(NS(=O)(=O)c2ccc(NS(=O)(=O)c3cccs3)cc2)cc1	MCF10A rereplic inconclusive
Cc1cccc(Nc2nnc(SC/C(O)=C(\C#N)c3nc4ccccc4[nH]3)s2)c1C	SW480 rerep inconclusive, MCF10A rereplic 13µM
CC1CCCN(CCCNC(=O)C2CCN(S(=O)(=O)N3CCC4(CC3)OCCO4)CC2)C1 (stereo unspecified)	MCF10A rereplic inconclusive
C=CCn1c(C)c(/C=C/c2cc[n+](C)cc2)c2ccccc21	SW480 rerep 15µM, MCF10A rereplic inconclusive
CN1OC[C@@H]2CN(Cc3ccccc3)[C@H](c3cccc(Oc4ccccc4)c3)C[C@@H]21	MCF10A rereplic inconclusive
COc1ccc(NC(=O)/C=C/c2ccc(OC(F)F)cc2)cn1	SW480 rerep inconclusive, MCF10A rereplic 21µM
COc1ccc(/C=C/c2nc3ccccc3n2Cc2ccccc2OC)cc1	SW480 rerep inconclusive, MCF10A rereplic 16µM
O=c1oc2ccccc2c(Nc2cc3ccccc3cc2O)c1[N+](=O)[O-]	SW480 rerep inconclusive, MCF10A rereplic 2.1µM
COc1ccc(C=NNC(=O)CCCCC(=O)NN=Cc2ccc(OC)cc2)cc1	none
O=C(CSc1ncnc2c1cnn2-c1ccccc1)Nc1ccc2c(c1)OCO2	MCF10A rereplic 15µM
C=CCn1c(SC(C)C#N)nc2ccccc2c1=O (stereo unspecified)	none (no result: SW480 rerep, uPA generation, MCF10A rereplic)
COc1ccc(CCNCc2ccc(-c3ccccc3)cc2)cc1OC	SW480 rerep inconclusive, MCF10A rereplic 23µM
O=C(N/N=C/c1ccc([N+](=O)[O-])s1)c1ccncc1	Giardia kill inconclusive, MCF10A rereplic inconclusive
O=C(CC(=O)c1ccccc1)CS(=O)(=O)c1ccccc1	MCF10A rereplic inconclusive
COc1ccc(NC(=O)C(=O)c2cn(CC(=O)N3CCCC3)c3ccccc23)cc1	SW480 rerep 0.46µM, MCF10A rereplic inconclusive
Cc1ccc(C(=O)CN(CCCC(N)=O)S(=O)(=O)c2ccc([N+](=O)[O-])cc2)cc1	none
CCCCn1c(SCC(=O)NCCCOC)nc2c(sc3ccccc32)c1=O	none (no result: SW480 rerep, uPA generation, MCF10A rereplic)
CC(C)(C)c1ccc(C(=O)NNC(=S)NC(=O)c2cccnc2)cc1	SW480 rerep 15µM
CNC(=O)COc1coc(CN2CCN(Cc3ccccc3)CC2)cc1=O	none
CC(C)CSC1=NSC2=NC(=O)/C(=C\c3cccs3)C(=N)N12	MCF10A rereplic 21µM
Brc1ccc2c(c1)CN1CCCC1=N2	Giardia kill inconclusive, uPA generation inconclusive, MCF10A rereplic inconclusive
COc1ccc(S(=O)(=O)N(C)CC(=O)Nc2c(F)cccc2F)cc1	SW480 rerep 18µM, MCF10A rereplic 8.2µM
COc1ccc(-c2noc(CNC(=O)c3ccc4c(c3)OCO4)n2)cc1OC	none
Cn1cc(Br)c(-c2cccc(N3C(=O)CCCC3=O)c2)n1	none
Cc1ccc(C2=NN(C(=O)CCC(=O)O)C(c3cccs3)C2)cc1 (stereo unspecified)	none
Cc1cc(=O)n2c(C(=O)Nc3ccc(C(=O)OC(C)C)cc3)c(C(=O)Nc3ccccc3)sc2n1	MCF10A rereplic 16µM
COc1ccc(C(=O)Nc2nc3cc4c(cc3s2)OCCO4)c(OC)c1	MCF10A rereplic 4.1µM
Cc1nc(N2CCN(C(=O)c3ccco3)CC2)c(C#N)c2c1CCCC2	none
O=c1oc2cc(O)ccc2cc1-c1nc2c(s1)CCc1ccccc1-2	SW480 rerep 3.7µM, MCF10A rereplic inconclusive
CCCn1c(SCC(=O)Nc2cccnc2Cl)n[nH]c1=O	none
COc1cccc(CNc2ccc(S(N)(=O)=O)cc2)c1OC	SW480 rerep 18µM
COc1ccc(C2C3C=CCC(C)C3C(=O)N2Cc2ccccc2)cc1Cl (stereo unspecified)	none (no result: SW480 rerep, uPA generation, MCF10A rereplic)
Cc1ccc2c(CN(C)Cc3cccc(Cl)c3)cc(=O)oc2c1C	MCF10A rereplic 21µM
Cn1cccc1/C=N/NC(=O)c1cc(-c2cccs2)nc2ccccc12	SW480 rerep 14.6µM, MCF10A rereplic 5.8µM
Oc1cccc(C(O)CNCc2ccc(OCc3ccc(Cl)cc3Cl)cc2)c1 (stereo unspecified)	SW480 rerep inconclusive, MCF10A rereplic 15µM
O=C1C=C(Nc2ccc(O)cc2)C(=O)c2ccccc21	SW480 rerep inconclusive, MCF10A rereplic inconclusive
Cc1nn(C2CCS(=O)(=O)C2)c(C)c1CN(C)C(=O)c1cccc(Cl)c1 (stereo unspecified)	none
CCn1c(O)c(/C=N/N=C/c2ccccc2)c2ccc(C3=NNC(=O)CC3)cc21	MCF10A rereplic 16.4µM
CCC(OC(=O)C(NC(=O)c1ccccc1)c1ccccc1)C(=O)Nc1cc(C)on1 (stereo unspecified)	SW480 rerep inconclusive, MCF10A rereplic 5.8µM
CCOC(=O)C1(Cc2cccc(OC)c2)CCN(Cc2cccc(OC)c2OC)CC1	SW480 rerep inconclusive, MCF10A rereplic inconclusive
COc1cc(/C=N/NC(=S)NC2CC3C=CC2C3)cc(OC)c1OC (stereo unspecified)	none
COC(=O)c1ccc(N/N=C/c2cc([N+](=O)[O-])cc(OC)c2O)cc1	none
CC1C(=O)C(C)C(c2ccc(Br)cc2)NC1c1ccc(Br)cc1 (stereo unspecified)	SW480 rerep inconclusive, uPA generation inconclusive, MCF10A rereplic 23µM
CCOC(=O)n1ccn(C)c1=S	none (no result: Giardia kill, uPA generation)
O=C(CCC(=O)Nc1ccc(Cl)cc1Cl)N/N=C/c1ccc([N+](=O)[O-])o1	SW480 rerep 4.6µM, Giardia kill -82, MCF10A rereplic inconclusive
O=C(Cn1nnc2ccccc21)OCc1ccccc1	MCF10A rereplic 0.65µM
